Our source for the inhibition values is PubChem BioAssay AID1259417 (TB Discovery Research, Infectious Disease Research Institute, 2018).

The test in a line: M. tuberculosis growth inhibition, HTS (AID 1259417).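 Also: bacteria grown with compound for 5 days at 37 °C.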 Particulars: stronger effect = higher value, concentration not given here.
[1] abbreviates: M. tuberculosis DsRed fluorescence growth inhibition.
Where [2] appears, read: M. tuberculosis growth inhibition.

About 760 (69%) of roughly 1,100 compounds were called active. No rule for the calls is given here. So high a share suggests a set chosen from earlier hits. Some of the results follow.

For the compound `O=C(Nc1nnc(-c2ccccc2Cl)o1)c1ccco1`, the inhibition (as a rule, the change of the read-out against control, counted positive when it falls) was -3.23% (inactive) under setting [1] and -7.63% under setting [2].
Taken in the same sequence, the figures for `COc1cccc(OCC(=O)c2ccc(Br)cc2)c1` were -3.18% (inactive) and -10.7%.
For `Cc1ccc(-c2nnc(NC(=O)c3c(F)cccc3F)o2)c(C)c1`, the inhibition is 2.49% (inactive) under setting [1] and -10.3% under setting [2].
For `COC(=O)COc1ccc(NC(=O)c2ccccc2I)cc1`, the inhibition runs as follows: under setting [1], 61.7% (active); under setting [2], 81.3%.
As to `COc1ccc(C(=O)C(CN2CCOCC2)c2ccccc2)cc1` (stereo not given), the inhibition under setting [1] is 42.8% (active) and the inhibition under setting [2] is 77%.
For `COC(=O)COc1ccc2c(=O)c(-c3ccc(Cl)cc3)coc2c1`, the inhibition was 78.7% (active) under setting [1] and 94.8% under setting [2].
On the same counts, the results for `O=c1[nH]c(C=Cc2cccc3ccccc23)nc(O)c1[N+](=O)[O-]` are 3.53% (inactive) and 9.27%.
In the case of `c1ccc(COc2ccccc2CNC23CC4CC(CC(C4)C2)C3)cc1`, the inhibition is, setting by setting: under setting [1], 22.3% (inactive); under setting [2], 3.79%.
Taken in the same sequence, the figures for `O=C(c1ccc(NC(=O)C2(c3ccccc3)CCCC2)cc1)N1CCCCC1` were 99.8% (active) and 99.3%.
`CCc1cccc2sc(N(CCCn3ccnc3)C(=O)c3cccs3)nc12`: the inhibition is 88.1% (active) under setting [1] and 97.7% under setting [2].
Regarding `Cc1ccc(-c2csc(-c3ccc(O)cc3)n2)cc1`, the inhibition by setting is: under setting [1], 3.54% (inactive); under setting [2], 28.7%.
On the same counts, the results for `Cc1ccc(-c2nnc(NC(=O)c3nc4ccccc4s3)o2)c(C)c1` are 21.8% (active) and 89.7%.
On to `CCOC(=O)COc1ccc2cc(-c3ccc(OC)c(OC)c3)c(=O)oc2c1`, for which the inhibition is 43.5% (active) under setting [1] and 53.6% under setting [2].
On the same counts, the results for `CC(C)C(=O)N1CCN(c2ccc(NC(=O)c3ccc([N+](=O)[O-])o3)cc2)CC1` are 99.1% (active) and 100%.
As for `COC(=O)C(C)Oc1ccc2c(=O)c(-c3ccc(Br)cc3)c(C)oc2c1` (stereo not given), the inhibition by setting is: under setting [1], 32.6% (active); under setting [2], 92.3%.
Taken in the same sequence, the figures for `Fc1ccc(Nc2nc(-c3ccccn3)cs2)cc1` were 93.9% (active) and 94.1%.
In the case of `COC(=O)CSc1ncnc2c1sc1nc3c(cc12)COC(C)(C)C3`, the inhibition by setting is: under setting [1], 48.1% (active); under setting [2], -1.03%.
Taken in the same sequence, the figures for `Cc1ccc(C(=O)NCCC2=CCCCC2)cc1Br` were 86.6% (active) and 67.2%.
In the case of `COC(=O)CN1C(c2ccc(OC)cc2)=Nc2ccc(Cl)cc2C1c1ccccc1` (stereo not given), the inhibition runs as follows: under setting [1], 52.5% (active); under setting [2], 79.3%.
On the same counts, the results for `Cc1cc(Nc2cccc(Cl)c2)nc(NCc2ccccc2)n1` are 96.8% (active) and 90.6%.
On the same counts, the results for `Cc1ccc(C)c(N=Nc2nc3ccccc3n2C)c1` are 100% (active) and 99.1%.
Taken in the same sequence, the figures for `CCOC(=O)c1c(NC(=O)c2cccc([N+](=O)[O-])c2)sc(CC)c1-c1ccccc1` were 4.19% (inactive) and -29.7%.
Turning to `CC12CCC(C(=O)Oc3cccc4cccnc34)(CC1=O)C2(C)C` (stereo not given), the inhibition is 101% (active) under setting [1] and 100% under setting [2].
On the same counts, the results for `O=c1c2cccc3c2c(nn1CCN1CCCCC1)-c1ccccc1-3` are -22.6% (active) and 56.2%.
On the same counts, the results for `Cc1ccc(-c2csc3nc(SCC(N)=O)n(-c4ccccc4)c(=O)c23)cc1C` are 4.1% (inactive) and -0.946%.
Turning to `NC(=O)c1c(NC(=O)c2cc3ccccc3oc2=O)sc2c1CCCCCC2`, the inhibition by setting is: under setting [1], 3.53% (inactive); under setting [2], -10.8%.
Taken in the same sequence, the figures for `Cc1cccc(Nc2nnc(SCC(=O)Nc3cccnc3Cl)s2)c1` were 3% (inactive) and 14.2%.
Taken in the same sequence, the figures for `COC(=O)CSc1cc(SCC(=O)OC)c(C#N)c(SCC(=O)OC)c1` were 28.8% (inactive) and 23.9%.
Taken in the same sequence, the figures for `O=C(OCC(=O)N1CCCCC1)c1cc2ccccc2cc1O` were 47.8% (active) and 88.2%.
On to `CC1=NN(C(=O)c2ccccc2)C(O)(c2ccncc2)C1` (stereo not given), for which the inhibition by setting is: under setting [1], 97.7% (active); under setting [2], 94.3%.
`CC1=CC(C)(C)Nc2ccc(OC(=O)c3cccnc3)cc21`: the inhibition is 9.4% (active) under setting [1] and 36.8% under setting [2].
For the compound `CSc1nsc(SCC(=O)N2CCN(c3ccccc3)CC2)n1`, the inhibition is 98.3% (active) under setting [1] and 98.7% under setting [2].
On the same counts, the results for `Cc1ccc(-c2csc(Nc3ccc(S(N)(=O)=O)cc3)n2)cc1` are 33.4% (active) and 44.5%.
Turning to `CC(C)(C)c1ccc(C(=O)Nc2nc3ccccc3[nH]2)cc1`, the inhibition by setting is: under setting [1], 65.8% (active); under setting [2], 86.5%.
Regarding `CCn1c(COc2cccc3ccccc23)nnc1SCC(=O)OC1CCCCC1`, the inhibition runs as follows: under setting [1], 42.4% (active); under setting [2], 80.7%.
On the same counts, the results for `Cc1ccc2nc(NNC(=O)c3cc4ccccc4oc3=O)sc2c1` are -1.04% (inactive) and 10.6%.
For `O=C(c1ccco1)N(CCCn1ccnc1)c1nc2c(F)cccc2s1`, the inhibition is, setting by setting: under setting [1], 91.1% (active); under setting [2], 97.4%.
Taken in the same sequence, the figures for `COCCCNC(=O)c1c(NC(=O)c2ccccc2OC)sc2c1CCCC2` were 2.12% (inactive) and -22.4%.
Taken in the same sequence, the figures for `CCOC(=O)CSc1nc(N)c(C#N)c(-c2cccs2)c1C#N` were -3.66% (inactive) and 10.2%.
In the case of `O=C(CSc1nnc(-c2cccnc2)o1)N1CCC(Cc2ccccc2)CC1`, the inhibition is, setting by setting: under setting [1], 95.4% (active); under setting [2], 86.2%.
On the same counts, the results for `Cc1ccc(Sc2ccc(C=O)o2)cc1` are -0.277% (inactive) and 24.1%.
Consider `COc1ccccc1-c1nnc(NC(=O)c2sc3ccccc3c2Cl)o1`, for which the inhibition is, setting by setting: under setting [1], -1.61% (inactive); under setting [2], -16%.
Consider `CCCCNC(=O)Nc1nnc(-c2ccc(Cl)cc2)o1`, for which the inhibition under setting [1] is 14.7% (inactive) and the inhibition under setting [2] is 4.64%.
Taken in the same sequence, the figures for `COC(=O)c1ccc(OCC(=O)Nc2ccccc2F)cc1` were 14.1% (active) and 74.2%.
Taken in the same sequence, the figures for `CCOC(=O)Cn1cc(C=C(C#N)c2nc3ccc(OC)cc3[nH]2)c2ccccc21` were -3.18% (inactive) and 0.813%.
